# An excerpt weighted towards active compounds, which were near 7.1% of everything screened.
# S2 tox: cell viability loss in ATXN counter-screen; S2 cells (HEK-293 line with an ATXN2-luciferase reporter) viability, CellTiter-Fluor protease fluorescence, 24 h; Potency, µM (top dose mostly 56.7 µM), actives largely listed as cytotoxic; 0.49% of 400,000 active; note: nearly all actives have a fitted effect of over 40% in size
# ATXN2 expr inh: inhibitors of ATXN2 expression; AID 1745845; Potency, µM (doses to about 57 µM), hits mostly inhibitors; HEK-293 ATXN2-luciferase reporter, luminescence, 24 h; 0.72% of 360,000 active; note: nearly all actives have a fitted effect of over 55% in size
#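 ATXN2-luciferase reporter cells (luciferase flanked by upstream and downstream ATXN2 gene portions) were treated 24 h at 37 °C with compounds at up to 57 uM. SteadyGlo luminescence gave expression; GF-AFC fluorescence gave viability.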
# MCF10A rerep: inducers of DNA re-replication in MCF 10A breast cells. Potency, µM (top dose mostly 46.1 µM), hits mostly activators. 2.9% of 350,000 active. AID 624296. MCF 10A DNA re-replication, Hoechst nuclear intensity, 48 h; note: nearly all actives have a fitted effect of over 50% in size
# IL-1B inflam inh: inhibitors of inflammasome signaling (IL-1 beta secretion). 4.7% of 360,000 active. activity change, % at 57.5 µM. THP-1 LPS/ATP IL-1B secretion, AlphaLISA, 16 h; stronger effect = lower value; in the data active = activity change below about -50%; inconclusive = mostly about -30% to -49%
#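 THP-1 cells pretreated 1 hr with compounds (up to 57.5 uM final), then stimulated with LPS (250 ng/mL final) plus ATP (1.25 mM final); secreted IL-1B measured by AlphaLISA after 16 hr, decreased signal indicating inhibition.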
# SW480 rerep: inducers of DNA re-replication in SW480 colon cancer cells; SW480 DNA re-replication, Hoechst DNA content imaging, 48 h; Potency, µM (top dose mostly 46.1 µM), actives largely listed as activators; 1.8% of 340,000 active; AID 624297; note: nearly all actives have a fitted effect of over 55% in size
#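 First, 250 cells per well were seeded. Next, compound or vehicle (23 nL) was pinned in, plates sat 48 hr at 37 C. Finally Hoechst was added for 40 min before fluorescence scanning.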
# PINK1 modulator: changes PINK1 expression | PINK1 immunofluorescence, high-content cytometry, 24 h | Potency, µM (series often up to 76.6 µM), hits mostly activators | 0.2% of 410,000 active | AID 624263; active = well fitted activation curve with a large enough effect; inconclusive = small, poorly fitted or top-dose-only effect; cell line not stated here; note: nearly all actives have a fitted effect of over 65% in size
#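 Readout is PINK1 immunofluorescence, quantified alongside mitochondrial, cell and nuclear markers by laser-scanning microplate cytometry. Cells from a stable line were exposed to compound titrations (5 concentrations) for 24 hours, with CCCP controls.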
# Hits are given with their value; n = inactive; u = inconclusive; x = not tested or not shown; ! = a repeat was not active. Unless noted, calls come from the whole dose curve; as a rule, active = well fitted curve in the direction sought with a large enough effect; inconclusive = small, poorly fitted or top-dose-only effect, or another doubt; inactive = no such curve, though single readings can be large; an effect the other way counts as inactive or inconclusive.
SMILES,S2 tox,ATXN2 expr inh,MCF10A rerep,IL-1B inflam inh,SW480 rerep,PINK1 modulator
OC1(c2cccnc2)CCN(Cc2ccc3c(c2)CN(Cc2cccc4nccnc24)CCO3)CC1,n,x,x,x,x,n
CCOC(=O)COc1cc(Br)c(/C=N/Nc2ccccc2)cc1OC,u,n,u,-93,n,n
O=c1cc(N/N=C/c2ccccc2)[nH]c(=O)[nH]1,u,u,u,-99,u,n
CCC(C)c1ccccc1N1CC(C(=O)N(C)CC(=O)Nc2cccc(F)c2)CC1=O (centres undefined),n,n,n,-61,u,n
c1ccc2c(c1)CCc1ccccc1C2=C1CCNCC1,n,n,n,-66.0,n,n
COc1ccc(C(=O)NC2(C(F)(F)F)NC(=O)N(CCCc3ccccc3)C2=O)cc1OC (centres undefined),n,n,n,-68,n,n
Cc1ccc(S(=O)(=O)c2nnn3c2nc(NCc2ccc(F)cc2)c2sccc23)cc1C,x,x,x,x,x,n
COc1ccccc1-n1c(C)cc(/C=C2/C(=N)N3C(=NC2=O)SN=C3S(C)(=O)=O)c1C,n,n,u,n,n,n
CCN1CCCC1CNC(=O)c1cnn(-c2nccc(-c3ccccc3F)n2)c1C (centres undefined),n,x,x,x,x,n
COc1ccc(NC(=O)COC(=O)C(NC(=O)c2ccc(C)cc2)C(C)C)cn1 (centres undefined),u,n,n,n,n,n
COc1ccc(C(=O)c2ccc(OC)c(OC)c2OC)cc1,u,n,3.7µM,n,5.8µM,n
CCn1cc(C(=O)NCCc2ccc(Cl)cc2)c(=O)c2cc(S(=O)(=O)N(C)C)ccc21,n,n,n,n,n,n
COc1ccc(Br)c2c1-c1nc(NC(=O)c3ccccc3SC)sc1C2,x,x,x,x,x,n
COc1ccc(NS(=O)(=O)c2ccc3ccccc3c2)c2ncccc12,n,n,u,n,15µM,n
CCC(OC(=O)c1ccc(S(C)(=O)=O)c([N+](=O)[O-])c1)C(=O)NC1C2CC3CC(C2)CC1C3 (centres undefined),6.3µM,u,x,x,x,n
N[C@@H](Cc1cc(I)c(Oc2ccc(O)c(I)c2)c(I)c1)C(=O)O,n,n,21µM!,n,n,n
COC(=O)c1ccc(COc2ccc(C)cc2[N+](=O)[O-])o1,n,n,1.84µM,x,n,n
c1ccc(CCNc2nc(-c3ccccn3)nc3ccccc23)cc1,u,u,n,-100.8,u,39.8µM
Cc1nnc(NCc2ccccc2)c2c1nnn2Cc1ccccc1Cl,n,n,x,x,x,n
COc1ccc(CC(=O)Nc2nc(-c3ccc(F)c(F)c3)cs2)cc1,n,u,u,-85,u,n
O=C(O)/C=C/c1ccc([N+](=O)[O-])o1,n,n,u,n,u,n
COc1ccc2cccc(CCNC(C)=O)c2c1,n,n,x,x,x,x
CC(C)CC1NC(=S)N(C2CCCCC2)C1=O (centres undefined),n,n,16.4µM,n,u,n
CCN(Cc1ccccc1)S(=O)(=O)c1ccc(C(=O)N(CCCN(C)C)c2nc3c(C)c(C)ccc3s2)cc1,u,n,16µM,-84,6.5µM,n
COc1ccc(/C=C2\CCc3ccccc3C2=O)cc1Cn1nc(C)cc1C,u,n,u,-51,u,n
SMILES,S2 tox,ATXN2 expr inh,MCF10A rerep,IL-1B inflam inh,SW480 rerep,PINK1 modulator
Cc1nn(C)c(C)c1S(=O)(=O)N(CC(=O)NC1CCCCCC1)c1ccc(C(C)C)cc1,n,n,12µM,n,n,n
COc1ccc2c(c1)-c1nc(NC(=O)c3ccc(OC)c(Br)c3)sc1CC2,n,n,x,x,x,n
C[C@@H]1CN(Cc2ccc3c(c2)CN(Cc2cn[nH]c2-c2ccccc2)CCO3)C[C@H](C)O1,n,x,x,x,x,n
CCn1c(=O)c2cc(C(=O)N(C)c3cc(C)ccc3C)sc2c2ccccc21,n,n,x,x,x,n
Cc1cc(=O)n(CC(=O)NC(C)c2ccccc2)c2c1c(C)nn2C (centres undefined),n,n,x,x,x,n
CCOc1ccc(N(Cc2cc3ccc(C)cc3[nH]c2=O)S(=O)(=O)c2ccccc2)cc1,u,x,20.6µM,u,20.6µM,n
COC(=O)[C@@]12C[C@@H](CC(=O)NCc3ccccc3)C(=O)N(Cc3ccccc3)C1=CCC(C)(C)C2,x,x,x,-60,x,x
CCCCCCn1cnc2c(oc3nc4c(cc32)CCCC4)c1=O,n,n,n,n,n,n
COc1cc(/C=N/Nc2nc3ccccc3[nH]2)cc(OC)c1O,n,n,u,-99,n,n
CCOC(=O)c1cnc2ccc(OCC)cc2c1N(C)Cc1ccccc1,n,n,u,-71.1,n,n
CCc1ccccc1OCCSc1nnc(-c2cc(OC)c(OC)c(OC)c2)o1,n,n,x,x,x,n
Cc1cc(C)n(-c2nc3ccccc3nc2Nc2cccc(C(F)(F)F)c2)n1,n,n,x,x,x,n
C[C@@H](CN1CC(=O)NC(=O)C1)N1CC(=O)NC(=O)C1,n,u,x,x,x,x
O=C(Nc1ccccc1)N1CCN(c2cccc(C(F)(F)F)c2)CC1,n,n,n,-50,n,x
Cc1cc(NC(=O)Cc2ccccc2)cc(-c2nc3ccccc3o2)c1O,n,n,x,x,x,n
O=[N+]([O-])c1c(Nc2cccc(O)c2)cc(Cl)c2nonc12,10µM,u,u,-96,u,n
CCN(c1ccccc1C)S(=O)(=O)c1nnc(NC(=O)c2ccc(OC)c(OC)c2)s1,x,x,x,x,x,n
CCC(=O)N1CCc2cc(Br)cc(S(=O)(=O)N(CC)Cc3ccccc3)c21,n,n,x,x,x,n
CN(C)CCCN1c2ccc3ccccc3c2Sc2cccc(Cl)c21,x,u,u,-96.4,u,n
Cc1cnc(NC(=O)c2ccc3c(c2)OCCO3)s1,u,2.2µM,2.9µM,n,4.1µM,n
O=C(NCC(=O)N1CCN(C(c2ccccc2)c2ccccc2)CC1)c1ccccc1Br,n,x,x,n,x,n
COC(=O)C1(Cc2ccc3c(c2)CCC3)Cc2ccc3c(c2C1=O)CCC3 (centres undefined),u,n,9.2µM,n,u,n

# Screening data from PubChem.
